Screens deposited in PubChem BioAssay by The Scripps Research Institute Molecular Screening Center.
Hits are enriched below; roughly 3.5% of the tested compounds scored in any of these assays.
GPR151 ag = activators of human GPR151 | 650,000 compounds, 1% hits | activation, % at 11.2 µM | Q8TDV0 | PathHunter beta-arrestin GPR151 cells, luminescence; in the data active = activation above about 4.9%
TEAD-YAP inh = TEAD-YAP interaction inhibition. HEK-TIYL cells, TEAD-Gal4/YAP UAS-luciferase luminescence. inhibition, % at 9.12 µM. 640,000 compounds, 1.4% hits. AID 1259422; in the data active = inhibition above about 32%
FBW7 activator = activators of human E3 ligase FBW7; normalized activity (activation), % at 26.1 µM; AlphaScreen FBW7–phospho-cyclin E peptide binding, activator screen; Q969H0; 650,000 compounds, 0.13% hits; AID 1259310; in the data active = normalized activity above about 1.9%;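 also: purified mutant Fbw7 with reduced substrate affinity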
MITF inh = inhibitors of human MITF. AID 1259374. 650,000 compounds, 0.91% hits. O75030. inhibition, % at 2.6 µM. AlphaScreen MITF homodimerization, bead proximity signal; in the data active = inhibition above about 50%
Target sequence (O75030 whole entry, looked up): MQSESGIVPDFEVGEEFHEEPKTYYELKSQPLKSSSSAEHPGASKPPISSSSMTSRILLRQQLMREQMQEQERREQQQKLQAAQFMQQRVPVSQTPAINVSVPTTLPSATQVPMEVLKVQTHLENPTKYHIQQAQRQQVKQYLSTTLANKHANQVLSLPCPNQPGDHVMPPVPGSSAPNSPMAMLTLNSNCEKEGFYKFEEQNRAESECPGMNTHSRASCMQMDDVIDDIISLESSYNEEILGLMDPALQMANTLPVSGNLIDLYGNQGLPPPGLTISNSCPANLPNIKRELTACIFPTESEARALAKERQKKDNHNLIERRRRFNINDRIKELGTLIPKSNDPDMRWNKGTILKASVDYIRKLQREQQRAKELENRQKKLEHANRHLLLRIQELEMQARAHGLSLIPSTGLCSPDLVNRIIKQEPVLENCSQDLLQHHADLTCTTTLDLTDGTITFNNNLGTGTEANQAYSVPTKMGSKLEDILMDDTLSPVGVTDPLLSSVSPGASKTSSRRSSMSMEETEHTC
Hits are given with their value; - = inactive.

SMILES	GPR151 ag	TEAD-YAP inh	FBW7 activator	MITF inh
CCN(CC)C(=O)C1CCCN(c2nc(Nc3ccccc3)c3ncn(-c4ccsc4)c3n2)C1 (stereo not drawn)	-	33	-	-
CC(=O)Nc1ccc(Nc2nc(Nc3ccccn3)nc3c2ncn3-c2ccccc2)cc1	-	56	-	-
CCC(C)N(CC(=O)Nc1cccc(C)c1C)C(=O)CCl (stereo not drawn)	-	69.4	-	-
COc1ccc(N2C(=O)/C(=C\C=C\c3ccco3)C(=O)NC2=S)cc1	-	-	-	77
O=C1C(=O)N(c2ccc(S(=O)(=O)Nc3nccs3)cc2)C(c2ccc(Cl)cc2)/C1=C(\O)c1ccc(Cl)cc1 (stereo not drawn)	-	-	-	-
Cc1nnc2sc(-c3ccc(NC(=O)C(C)(C)C)cc3)nn12	-	39.7	-	-
c1ccc(-n2cnc3c(NCc4nc5ccccc5[nH]4)nc(N4CCN(Cc5ccc6c(c5)OCO6)CC4)nc32)cc1	-	71	-	-
COc1ccc(-c2cncc3ccc(C(=O)NCc4cnc(C)cn4)nc23)cc1	-	70	-	-
Cc1cc(C(F)(F)F)c(C#N)c(SCc2nnc(-c3ccccc3)o2)n1	-	41.1	-	-
c1ccc(Nc2nc(Nc3ccncc3)nc3nc[nH]c23)cc1	-	-	-	-
CC(C)NC(=O)CSc1nc(Cc2ccccc2)nc2ccccc12	-	-	-	-
C=CCn1c(SCC(=O)Nc2sccc2C(N)=O)nnc1-c1ccccc1	-	-	-	-
Cc1c(Cl)cccc1NC(=O)c1cc(S(=O)(=O)NC2CCCCC2C)ccc1F (stereo not drawn)	-	-	-	-
COC(=O)C(C)Oc1cc(OC(C)C(=O)OC)c2c3c(c(=O)oc2c1)CCC3 (stereo not drawn)	-	44	-	-
CCOc1ccc(NC(=O)c2ccc(F)c(S(=O)(=O)NC3CCCC3)c2)cc1	-	69	-	-
CC(=O)Nc1ccc(NC(=O)Cn2cnc3c(cnn3C(C)(C)C)c2=O)cc1	-	-	4.0	-
CCN(CC)C(=O)C1CCCN(c2nc(Nc3cc(OC)c(OC)c(OC)c3)c3ncn(CCN4CCCC4=O)c3n2)C1 (stereo not drawn)	-	-	-	-
O=c1c2c(nc3cc(-c4ccco4)[nH]n13)CCS2	-	-	-	88.8
Cc1ccc(C(=O)/C=C/Nc2ccc(F)cc2F)o1	-	61	-	-
CC1CCc2c(sc(NC(=O)c3ccco3)c2C(=O)O)C1 (stereo not drawn)	-	33	-	-
O=C(Nc1ccc(N2CCOCC2)cc1)c1ccnc(NCCN2CCOCC2)c1	-	-	-	-
COCC(=O)NCC1CCC2(CCN(Cc3ccc(N(C)c4ccccc4)cc3)CC2)O1 (stereo not drawn)	-	-	-	-
CCc1ccc(C(=O)Nc2ccc(I)cn2)cc1	-	-	-	-
COc1ccccc1C1(O)CCN(Cc2cccnc2)CC1	-	-	-	-
CN1CCN(C(CNS(=O)(=O)c2cccc(F)c2)c2ccc3c(c2)CCN3C)CC1 (stereo not drawn)	-	-	-	59
SMILES	GPR151 ag	TEAD-YAP inh	FBW7 activator	MITF inh
COc1ccc(-c2cc(C(=O)Oc3ccc(Cl)cc3)c3cc(C)ccc3n2)cc1	-	-	-	-
O=C1OC(c2ccc(Cl)cc2)=C/C1=C\c1ccco1	-	-	-	53
Clc1cccc(C2CC(c3ccccc3)Nc3ncnn32)c1 (stereo not drawn)	-	-	-	-
Cc1nc2ccc(C(=O)N/N=C/c3cc([N+](=O)[O-])ccc3O)cc2[nH]1	-	-	1.9	92.2
CCCNc1nc(-c2cccc(N)c2)nc2c1ncn2Cc1ccc(C(F)(F)F)cc1	-	-	-	-
O=C(CCc1ccccc1)NC(c1ccc2c(c1)OCO2)c1ccc2cccnc2c1O (stereo not drawn)	-	82.8	-	-
Cc1cccc(N2CCN(C(=O)c3ccncc3)CC2)c1C	-	50.2	-	-
O=C(c1cccc(S(=O)(=O)N2CCCC2)c1)c1cccc(S(=O)(=O)N2CCCC2)c1	-	33.2	-	-
CC1=C(C(=O)OCCOc2ccccc2)C(c2ccccc2[N+](=O)[O-])CC(=O)N1 (stereo not drawn)	-	-	-	-
COc1cccc(OCC(=O)Nc2nccs2)c1	-	36.9	-	-
COc1ccccc1N1CCN(C(=O)CSc2nc(N)cc(=O)[nH]2)CC1	-	-	-	-
Cc1cncc2cccc(NC3CCCN(C(=O)[C@H](C)O)C3)c12 (stereo partly drawn)	-	62	-	-
Cc1cc(Nc2ccccc2)nc(Nc2ccc(N3CCOCC3)cc2)n1	-	35	-	-
COc1cccc(-n2c(=S)sc3c(=O)n(-c4ccccc4)c(SCC(=O)Nc4ccc(OC)cc4OC)nc32)c1	-	-	-	-
CCC(SCCSC(CC)C(=O)Nc1nnc(C)s1)C(=O)Nc1nnc(C)s1 (stereo not drawn)	-	-	-	-
COc1cc(Nc2nc3c(Nc4ccccc4)ncnc3n2C(C)C)cc(OC)c1OC	-	38	-	-
C=CCN1C(=O)NC(=O)/C(=C/C=C/c2ccco2)C1=O	-	-	-	-
CCN(CC)S(=O)(=O)c1cc(C(=O)Nc2cccc(O)c2)ccc1C	-	85.2	-	-
NC(=O)c1sc2nc3c(cc2c1N)CCCCC3	-	68	-	-
